PubChem BioAssay (NCI)
This is part of a sample that, as a whole, favours compounds with a hit. Of some 79,000 tested, about 15% had one in any assay. Calls of active or inactive are those of the source. No stated cut-off is given here; in the data, active means growth inhibition above about 70%; inactive means the rest.

Tests used:
[1] = NCI Yeast Anticancer Drug Screen. Data for the rad52 strain (AID 147);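 further: 0% = growth of vehicle-treated control cultures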; conditions: S. cerevisiae rad52 mutant growth inhibition, hits give high values
Procedure, shortened: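 Read-out: growth inhibition versus vehicle-treated controls. Cells were a DNA repair-deficient yeast strain treated with compounds.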

[2] = NCI Yeast Anticancer Drug Screen. Data for the wt1 strain (AID 149);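 further: 0% = growth of vehicle-treated wt1 cultures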; conditions: S. cerevisiae wt1 strain (SPY 50644) growth inhibition, hits give high values
Procedure, shortened: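 Measured: growth of wt1 yeast under compound versus vehicle treatment, reported as inhibition.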

[3] = NCI Yeast Anticancer Drug Screen. Data for the rad50EPP+ strain (AID 151);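 further: 0% = growth of vehicle-treated control cultures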; conditions: S. cerevisiae rad50 mutant strain, hits give high values
Procedure, shortened: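 Growth inhibition read against vehicle controls in rad50EPP+ yeast, a strain altered in DNA damage repair, after compound exposure.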

[4] = NCI Yeast Anticancer Drug Screen. Data for the mgt1 strain (AID 153); conditions: S. cerevisiae mgt1 mutant growth inhibition, hits give high values
Procedure, shortened: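 mgt1 yeast grown with test compound; read-out is growth inhibition versus vehicle-treated cultures.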

[5] = NCI Yeast Anticancer Drug Screen. Data for the rad50 strain (AID 155);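 further: 0% = growth of vehicle-only cultures of the same strain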; conditions: S. cerevisiae rad50 strain growth inhibition, hits give high values
Procedure, shortened: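 Growth of the mutant yeast was measured after compound exposure and referenced to vehicle-treated cultures.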

[6] = NCI Yeast Anticancer Drug Screen. Data for the mec2-1 strain (AID 157); conditions: S. cerevisiae mec2-1 strain, hits give high values
Procedure, shortened: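 Yeast mec2-1 mutant treated with compound. Readout: growth inhibition vs vehicle controls.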

[7] = NCI Yeast Anticancer Drug Screen. Data for the rad14 strain (AID 159);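 further: 0% = growth of vehicle-treated control cultures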; conditions: S. cerevisiae rad14 strain growth inhibition, hits give high values
Procedure, shortened: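 Here, inhibition of yeast growth was measured after compound exposure, using a strain with a genetic defect in DNA damage repair and vehicle-treated cultures as the reference.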

[8] = NCI Yeast Anticancer Drug Screen. Data for the sgs1 mgt1 strain (AID 161);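 further: 0% = growth of cultures given vehicle only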; conditions: S. cerevisiae sgs1 mgt1 strain, hits give high values
Procedure, shortened: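 Read-out: growth inhibition vs vehicle controls. Cells: mutant yeast strain deficient in DNA damage repair.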

[9] = NCI Yeast Anticancer Drug Screen. Data for the CLN2oe strain (AID 163);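 further: 0% = growth of vehicle-only control cultures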; conditions: S. cerevisiae CLN2oe strain, hits give high values
Procedure, shortened: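 Read-out: yeast growth inhibition, expressed relative to vehicle-only controls. The strain bears an engineered cell-cycle alteration.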

[10] = NCI Yeast Anticancer Drug Screen. Data for the cln2 rad14 strain (AID 165);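 further: 0% = growth equal to vehicle treated cultures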; conditions: S. cerevisiae cln2 rad14 strain, hits give high values
Procedure, shortened: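 cln2 rad14 yeast strain; compound exposure; growth inhibition read vs vehicle controls.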

[11] = NCI Yeast Anticancer Drug Screen. Data for the bub3 strain (AID 167); conditions: S. cerevisiae bub3 mutant strain, hits give high values
Procedure, shortened: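 Whole-cell yeast assay. The mutant strain was incubated with compounds, and growth inhibition was determined by comparison with vehicle-treated cells.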

[12] = NCI Yeast Anticancer Drug Screen. Data for the wt2 strain (AID 169);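 further: 0% = growth of vehicle-treated yeast cultures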; conditions: S. cerevisiae wt2 strain growth inhibition, hits give high values
Procedure, shortened: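 Read-out: growth inhibition versus vehicle-treated control cultures after compound exposure of the yeast strain.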

[13] = NCI Yeast Anticancer Drug Screen. Data for the mlh1 strain (AID 171);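 further: 0% = growth of vehicle-treated control cultures of the same strain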; conditions: S. cerevisiae mlh1 strain growth inhibition, hits give high values
Procedure, shortened: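 Read-out: growth inhibition versus vehicle controls. Strain: engineered yeast with a defined DNA repair or cell cycle defect, compound-treated.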

[14] = NCI Yeast Anticancer Drug Screen. Data for the sgs1 strain (AID 173);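 further: 0% = growth of vehicle-only control cultures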; conditions: S. cerevisiae sgs1 mutant, hits give high values
Procedure, shortened: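 Read-out: yeast growth inhibition relative to vehicle controls, following compound exposure of a strain with a defined DNA repair/cell cycle alteration.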

[15] = NCI Yeast Anticancer Drug Screen. Data for the mlh1 rad18 strain (AID 175); conditions: S. cerevisiae mlh1 rad18 strain growth inhibition, hits give high values
Procedure, shortened: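 Yeast w/ defined DNA-repair lesions; compound exposure; growth vs vehicle controls → % inhibition.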

[16] = NCI Yeast Anticancer Drug Screen. Data for the rad18 strain (AID 177); conditions: S. cerevisiae rad18 mutant growth inhibition, hits give high values
Procedure, shortened: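 Readout: growth inhibition vs vehicle controls. Cells: genetically altered yeast strain, DNA repair defect.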

[17] = at 5.0 µM (retest, dose inferred, filed as 0.5)
[18] = at 50.0 µM (retest, dose inferred, filed as 5.0)

Measured: growth inhibition

OC(c1ccccc1)(c1ccccc1)c1nccc2ccccc12
active: [1]; at 100.0 µM 81% | [5]; at 100.0 µM 70% | [6]; at 50.0 µM 75% | [8]; at 50.0 µM 71.5% | [11]; at 100.0 µM 75% | [14]; at 100.0 µM 71% | [15]; [18] 74%
inactive: [1]; at 1.2 µM 40% | [1]; at 3.7 µM 39% | [1]; at 11.0 µM 48% | [1]; at 33.0 µM 62% | [2]; at 1.2 µM 3% | [2]; at 3.7 µM -3% | [2]; at 11.0 µM 26% | [2]; at 33.0 µM -2% | [2]; at 100.0 µM 29% | [3]; at 1.2 µM 14% | [3]; at 3.7 µM 14% | [3]; at 11.0 µM 32% | [3]; at 33.0 µM 13% | [3]; at 100.0 µM 0% | [4]; at 1.2 µM -11% | [4]; at 3.7 µM 8% | [4]; at 11.0 µM 11% | [4]; at 33.0 µM 15% | [4]; at 100.0 µM 51% | [5]; at 1.2 µM 4% | [5]; at 3.7 µM 15% | [5]; [17] 14% | [5]; at 11.0 µM 24% | [5]; at 33.0 µM 39% | [5]; [18] 50% | [5]; at 50.0 µM 67.7% | [6]; at 1.2 µM 0% | [6]; at 3.7 µM 3% | [6]; [17] 2% | [6]; at 11.0 µM 9% | [6]; at 33.0 µM 7% | [6]; [18] 40% | [6]; at 100.0 µM 49% | [7]; at 1.2 µM 3% | [7]; at 3.7 µM 2% | [7]; at 11.0 µM 3% | [7]; at 33.0 µM 3% | [7]; at 100.0 µM 39% | [8]; [17] -4% | [8]; [18] 58% | [9]; at 1.2 µM 25% | [9]; at 3.7 µM 34% | [9]; at 11.0 µM 28% | [9]; at 33.0 µM 35% | [9]; at 100.0 µM 59% | [10]; [17] 6% | [10]; [18] 7% | [10]; at 50.0 µM 55.4% | [11]; at 1.2 µM 14% | [11]; at 3.7 µM 22% | [11]; [17] 0% | [11]; at 11.0 µM 25% | [11]; at 33.0 µM 25% | [11]; [18] 45% | [11]; at 50.0 µM 60.6% | [12]; at 1.2 µM -56% | [12]; at 3.7 µM -17% | [12]; at 11.0 µM -31% | [12]; at 33.0 µM -21% | [12]; at 100.0 µM 38% | [13]; at 1.2 µM -2% | [13]; at 3.7 µM 12% | [13]; at 11.0 µM 5% | [13]; at 33.0 µM 14% | [13]; at 100.0 µM 54% | [14]; at 1.2 µM 15% | [14]; at 3.7 µM 3% | [14]; at 11.0 µM 4% | [14]; at 33.0 µM 16% | [15]; [17] 12% | [15]; at 50.0 µM 51% | [16]; at 1.2 µM 0% | [16]; at 3.7 µM 14% | [16]; at 11.0 µM 27% | [16]; at 33.0 µM 55% | [16]; at 100.0 µM 63%

O=C(NNc1ccccc1)C(CCCCNS(=O)(=O)Cc1ccccc1)NS(=O)(=O)Cc1ccccc1 (stereo unspecified)
inactive: [1]; at 1.2 µM 3% | [1]; at 3.7 µM 9% | [1]; at 11.0 µM 29% | [1]; at 33.0 µM 46% | [2]; at 1.2 µM 4% | [2]; at 3.7 µM 9% | [2]; at 11.0 µM 26% | [2]; at 33.0 µM 44% | [2]; at 100.0 µM 54% | [3]; at 1.2 µM 3% | [3]; at 3.7 µM 10% | [3]; at 11.0 µM 25% | [3]; at 33.0 µM 55% | [3]; at 100.0 µM 68% | [4]; at 1.2 µM 0% | [4]; at 3.7 µM 11% | [4]; at 11.0 µM 13% | [4]; at 33.0 µM 18% | [4]; at 100.0 µM 18% | [5]; at 1.2 µM 5% | [5]; at 3.7 µM 10% | [5]; [17] 18% | [5]; at 11.0 µM 36% | [5]; at 33.0 µM 56% | [5]; [18] 53% | [5]; at 50.0 µM 51.2% | [6]; at 1.2 µM -2% | [6]; at 3.7 µM 8% | [6]; [17] 5% | [6]; at 11.0 µM 25% | [6]; at 33.0 µM 48% | [6]; [18] 34% | [6]; at 50.0 µM 26.4% | [6]; at 100.0 µM 39% | [7]; at 1.2 µM 0% | [7]; at 3.7 µM 1% | [7]; at 11.0 µM 3% | [7]; at 33.0 µM 13% | [7]; at 100.0 µM 18% | [8]; [17] 10% | [8]; [18] 54% | [8]; at 50.0 µM 51.5% | [9]; at 1.2 µM 1% | [9]; at 3.7 µM 6% | [9]; at 11.0 µM 31% | [9]; at 33.0 µM 51% | [9]; at 100.0 µM 44% | [10]; [17] 5% | [10]; [18] 46% | [10]; at 50.0 µM 14.8% | [11]; at 1.2 µM 1% | [11]; at 3.7 µM 3% | [11]; [17] 11% | [11]; at 11.0 µM 44% | [11]; at 50.0 µM 53.6% | [11]; at 100.0 µM 47% | [12]; at 1.2 µM 2% | [12]; at 3.7 µM 6% | [12]; at 11.0 µM 22% | [12]; at 33.0 µM 28% | [12]; at 100.0 µM 51% | [13]; at 1.2 µM 1% | [13]; at 3.7 µM 1% | [13]; at 11.0 µM 11% | [13]; at 33.0 µM 32% | [13]; at 100.0 µM 44% | [14]; at 1.2 µM 2% | [14]; at 3.7 µM 7% | [14]; at 11.0 µM 25% | [14]; at 33.0 µM 42% | [14]; at 100.0 µM 68% | [15]; [17] 14% | [15]; [18] 56% | [16]; at 1.2 µM 2% | [16]; at 3.7 µM 19% | [16]; at 11.0 µM 62% | [16]; at 100.0 µM 50%
active: [1]; at 100.0 µM 72% | [5]; at 100.0 µM 85% | [11]; at 33.0 µM 87% | [11]; [18] 86% | [15]; at 50.0 µM 75.2% | [16]; at 33.0 µM 90%

CCCCCCCN(CCCCCCC)CC(=O)c1ccc2cc(Cl)c3ccccc3c2c1
inactive: [1]; at 1.2 µM 3% | [1]; at 3.7 µM 19% | [2]; at 1.2 µM -7% | [2]; at 3.7 µM 18% | [3]; at 1.2 µM -5% | [3]; at 3.7 µM 0% | [3]; at 11.0 µM 29% | [3]; at 33.0 µM 58% | [4]; at 1.2 µM 5% | [4]; at 3.7 µM 19% | [5]; at 1.2 µM 2% | [5]; at 3.7 µM 28% | [5]; [17] 39% | [6]; at 1.2 µM 1% | [6]; at 3.7 µM 0% | [6]; [17] 26% | [7]; at 1.2 µM 36% | [7]; at 3.7 µM 50% | [8]; [17] 60% | [9]; at 1.2 µM 1% | [9]; at 3.7 µM 22% | [10]; [17] 14% | [11]; at 1.2 µM 9% | [11]; at 3.7 µM 24% | [11]; [17] 26%
active: [1]; at 11.0 µM 98% | [1]; at 33.0 µM 96% | [1]; at 100.0 µM 92% | [2]; at 11.0 µM 97% | [2]; at 33.0 µM 97% | [2]; at 100.0 µM 92% | [3]; at 100.0 µM 94% | [4]; at 11.0 µM 98% | [4]; at 33.0 µM 98% | [4]; at 100.0 µM 95% | [5]; at 11.0 µM 98% | [5]; at 33.0 µM 97% | [5]; [18] 93% | [5]; at 50.0 µM 99.3% | [5]; at 100.0 µM 92% | [6]; at 11.0 µM 78% | [6]; at 33.0 µM 98% | [6]; [18] 96% | [6]; at 50.0 µM 99.4% | [6]; at 100.0 µM 96% | [7]; at 11.0 µM 98% | [7]; at 33.0 µM 97% | [7]; at 100.0 µM 95% | [8]; [18] 96% | [8]; at 50.0 µM 99.2% | [9]; at 11.0 µM 98% | [9]; at 33.0 µM 97% | [9]; at 100.0 µM 92% | [10]; [18] 93% | [10]; at 50.0 µM 98.5% | [11]; at 11.0 µM 98% | [11]; at 33.0 µM 97% | [11]; [18] 95% | [11]; at 50.0 µM 98.2% | [11]; at 100.0 µM 94%
